# Assay results reported in the supplement of paper PMC10037445.
# The full ranking holds about 2,900 compounds; the median of “NF-kB SEAP reporter activity, fold change vs agonist alone” is about 0.99, and the highest 2% start at about 2.6. This is one part of a sample in which the highest values are shown more often than they occur.
# Key:
# RAW-Dual [1] = experiment: NF-kB SEAP reporter activity, fold change vs agonist alone; cytotoxicity flag (confluency mask): not cytotoxic; higher = enhanced NF-kB activity
# In short: (§1)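 RAW-Dual macrophages (50,000 cells/well in DMEM, 384-well plates) received 50 nL of library stock by pin tool, then a PRR agonist 1 h later, and were kept at 37 °C, 5% CO2. After 20 hours, supernatant was read for IRF by QuantiLuc luminescence and for NF-κB by QuantiBlue absorbance at 620 nm. Reporter activity is fold change over agonist-alone wells. Cytotoxic wells had IncuCyte confluency below 70% of agonist controls in both mask sets.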
# RAW-Dual [2] = experiment: NF-kB SEAP reporter activity, fold change vs agonist alone; higher = enhanced NF-kB activity; settings: library stock concentration (final ~1000-fold dilution): 10 mM
# In short: as §1
# RAW-Dual [3] = experiment: NF-kB SEAP reporter activity, fold change vs agonist alone; cytotoxicity flag (confluency mask): cytotoxic (confluency <70% of control); higher = enhanced NF-kB activity
# In short: as §1
# [4] = agonist: ODN 1826 (TLR9) 0.5 ug/mL
# [5] = agonist: Pam2CSK4 (TLR2/6) 0.1 ug/mL
# [6] = agonist: Pam3CSK4 (TLR2/1) 0.1 ug/mL
# [7] = cytotoxicity flag (confluency mask): not cytotoxic, agonist: Imiquimod (TLR7) […]
# [8] = cytotoxicity flag (confluency mask): not cytotoxic, agonist: MPLA (TLR4) […]
smiles,measurement,setting,value
Cc1cccc(CN2CCN(C(c3ccccc3)c3ccc(Cl)cc3)CC2)c1.Cl.Cl (stereo not given) (library stock concentration (final ~1000-fold dilution): 2 mM),NF-kB SEAP reporter activity,RAW-Dual [1]; agonist: LPS (TLR4) 0.1 ug/mL,1.51
same,NF-kB SEAP reporter activity,RAW-Dual [1]; [4],0.87
same,NF-kB SEAP reporter activity,RAW-Dual [1]; [5],0.931
same,NF-kB SEAP reporter activity,RAW-Dual [1]; [6],0.984
Brc1ccc(C2CN3CCSC3=N2)cc1.O=C(O)C(=O)O (stereo not given) (library stock concentration (final ~1000-fold dilution): 10 mM),NF-kB SEAP reporter activity,RAW-Dual [1]; agonist: LPS (TLR4) 0.1 ug/mL,1.48
same,NF-kB SEAP reporter activity,RAW-Dual [1]; [4],0.888
same,NF-kB SEAP reporter activity,RAW-Dual [1]; [5],0.956
same,NF-kB SEAP reporter activity,RAW-Dual [1]; [6],1.01
Brc1ccc(C2CN3CCSC3=N2)cc1.O=C(O)C(=O)O (stereo not given),NF-kB SEAP reporter activity,RAW-Dual [2]; [7],0.948
same,NF-kB SEAP reporter activity,RAW-Dual [2]; [8],1.01
CC(=N)NCc1cccc(CN)c1.Cl.Cl (library stock concentration (final ~1000-fold dilution): 10 mM),NF-kB SEAP reporter activity,RAW-Dual [1]; agonist: LPS (TLR4) 0.1 ug/mL,0.956
same,NF-kB SEAP reporter activity,RAW-Dual [1]; [4],1.03
same,NF-kB SEAP reporter activity,RAW-Dual [1]; [5],1.02
same,NF-kB SEAP reporter activity,RAW-Dual [1]; [6],0.859
CC(=N)NCc1cccc(CN)c1.Cl.Cl,NF-kB SEAP reporter activity,RAW-Dual [2]; [7],1.08
same,NF-kB SEAP reporter activity,RAW-Dual [2]; [8],1.03
CNC1CCC(c2ccc(Cl)c(Cl)c2)c2ccccc21.Cl (stereo not given),NF-kB SEAP reporter activity,"RAW-Dual [2]; cytotoxicity flag (confluency mask): cytotoxic (confluency <70% of control), agonist: Imiquimod (TLR7) […]",1.64
same,NF-kB SEAP reporter activity,"RAW-Dual [2]; cytotoxicity flag (confluency mask): cytotoxic (confluency <70% of control), agonist: MPLA (TLR4) […]",1.56
CNC1CCC(c2ccc(Cl)c(Cl)c2)c2ccccc21.Cl (stereo not given) (library stock concentration (final ~1000-fold dilution): 10 mM),NF-kB SEAP reporter activity,RAW-Dual [3]; agonist: LPS (TLR4) 0.1 ug/mL,0.879
same,NF-kB SEAP reporter activity,RAW-Dual [3]; [4],0.405
same,NF-kB SEAP reporter activity,RAW-Dual [3]; [5],0.42
same,NF-kB SEAP reporter activity,RAW-Dual [3]; [6],0.484
CC(C)(C)c1ccc(Cn2nc(-c3ccc(Cl)cc3)cc2C(=O)NO)cc1,NF-kB SEAP reporter activity,RAW-Dual [2]; [7],1.47
same,NF-kB SEAP reporter activity,RAW-Dual [2]; [8],1.5
CC(C)(C)c1ccc(Cn2nc(-c3ccc(Cl)cc3)cc2C(=O)NO)cc1 (library stock concentration (final ~1000-fold dilution): 10 mM),NF-kB SEAP reporter activity,RAW-Dual [1]; agonist: LPS (TLR4) 0.1 ug/mL,1.32
same,NF-kB SEAP reporter activity,RAW-Dual [1]; [4],1.24
same,NF-kB SEAP reporter activity,RAW-Dual [1]; [5],0.824
same,NF-kB SEAP reporter activity,RAW-Dual [1]; [6],0.964
COC1/C=C/OC2(C)Oc3c(C)c(O)c4c(O)c(c(/C=N/N5CCN(C)CC5)c(O)c4c3C2=O)NC(=O)/C(C)=C/C=C/C(C)C(O)C(C)C(O)C(C)C(OC(C)=O)C1C (stereo not given),NF-kB SEAP reporter activity,RAW-Dual [2]; [7],0.886
same,NF-kB SEAP reporter activity,RAW-Dual [2]; [8],0.877
COC1/C=C/OC2(C)Oc3c(C)c(O)c4c(O)c(c(/C=N/N5CCN(C)CC5)c(O)c4c3C2=O)NC(=O)/C(C)=C/C=C/C(C)C(O)C(C)C(O)C(C)C(OC(C)=O)C1C (stereo not given) (library stock concentration (final ~1000-fold dilution): 10 mM),NF-kB SEAP reporter activity,RAW-Dual [1]; agonist: LPS (TLR4) 0.1 ug/mL,0.987
same,NF-kB SEAP reporter activity,RAW-Dual [1]; [4],0.979
same,NF-kB SEAP reporter activity,RAW-Dual [1]; [5],0.906
same,NF-kB SEAP reporter activity,RAW-Dual [1]; [6],0.892
O=C(O)c1ccc(CSc2nc(-c3ccccc3)cc(N3CCN(c4ccccc4Cl)CC3)n2)cc1 (library stock concentration (final ~1000-fold dilution): 10 mM),NF-kB SEAP reporter activity,RAW-Dual [1]; agonist: LPS (TLR4) 0.1 ug/mL,0.736
same,NF-kB SEAP reporter activity,RAW-Dual [1]; [4],0.584
same,NF-kB SEAP reporter activity,RAW-Dual [1]; [5],0.248
same,NF-kB SEAP reporter activity,RAW-Dual [1]; [6],0.392
O=C(O)c1ccc(CSc2nc(-c3ccccc3)cc(N3CCN(c4ccccc4Cl)CC3)n2)cc1,NF-kB SEAP reporter activity,RAW-Dual [2]; [7],0.515
same,NF-kB SEAP reporter activity,RAW-Dual [2]; [8],0.868
